Results from PubChem BioAssay (Tox21).
Inconclusive results are not listed. Calls of active or inactive are those of the source. The call rests on the fitted dose curve; in most records, active means well fitted inhibition curve with a large enough effect in the repeat runs; inconclusive means weak or mixed curves; inactive means no such curve, though single readings can be large or run the other way.

Target: Cytochrome P450 3A4 (Homo sapiens) (UniProt P08684)
Experiment: Cytochrome P450 Family 3 Subfamily A Member 4 (CYP3A4) small molecule antagonists: luciferase reporter qHTS assay (AID 1671201); further: nearly all actives have a fitted effect of over 50% in size
Conditions: P450-Glo CYP3A4 enzyme, luciferin luminescence, 1 h; series mostly up to 115 µM; activity change, negative = inhibition: at the top concentration
Outline: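 P450-Glo CYP3A4 system with proluciferin substrate; compounds preincubated 10 min RT with enzyme-substrate mix, then NADPH regeneration added for 1 h RT. Detection reagent 20 min, luminescence read as relative luminescence units.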
On the % scale 0 is the no-effect control and ±100 the full control effect; potency means the concentration at half of the fitted maximal effect.

Chain of Cytochrome P450 3A4 (Homo sapiens) (P08684 whole entry, looked up): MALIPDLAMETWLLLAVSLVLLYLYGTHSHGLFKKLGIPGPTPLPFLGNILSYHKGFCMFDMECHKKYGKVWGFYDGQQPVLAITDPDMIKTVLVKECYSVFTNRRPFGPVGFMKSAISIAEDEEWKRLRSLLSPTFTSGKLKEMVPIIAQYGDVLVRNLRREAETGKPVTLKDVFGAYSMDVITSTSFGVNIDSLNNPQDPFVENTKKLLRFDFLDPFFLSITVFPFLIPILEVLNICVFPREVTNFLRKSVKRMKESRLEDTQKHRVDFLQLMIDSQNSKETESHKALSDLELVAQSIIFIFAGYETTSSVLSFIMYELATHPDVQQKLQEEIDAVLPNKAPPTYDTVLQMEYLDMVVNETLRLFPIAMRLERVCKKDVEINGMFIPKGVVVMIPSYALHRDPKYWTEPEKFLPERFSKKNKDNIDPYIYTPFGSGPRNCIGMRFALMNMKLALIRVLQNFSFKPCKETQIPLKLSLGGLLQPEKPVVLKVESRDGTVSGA

SMILES | Potency | activity change, negative = inhibition
CCCCCCCCCCCC[N+](C)(C)CCCCCCCCCCCC | 35.6 µM (active) | 
CN1CCC(Nc2ncc3ncnc(Nc4ccc(F)c(Cl)c4)c3n2)CC1 |  | 34.9% [at 52.9 µM] (inactive)
CC(C)(C)C(=O)OCOC(=O)C1N2C(=O)CC2S(=O)(=O)C1(C)C (configuration not stated) |  | -0.0814% [at 52.9 µM] (inactive)
CCCCCOC(=O)CCCC |  | 5.98% (inactive)
O=S1(=O)CC(Cl)(Cl)C(Cl)(Cl)C1 | 25.2 µM (active) | 
O=C1c2ccccc2Cc2ccccc21 | 22.6 µM (active) | 
O=C(c1ccc(F)cc1)C1CCN(CCn2c(=O)[nH]c3ccccc3c2=O)CC1 |  | -8.94% [at 52.9 µM] (inactive)
Oc1ccc(C2(c3ccc(O)cc3)CC3CC2C2CCCC32)cc1 (configuration not stated) | 38.4 µM (active) | 
NNc1nc(-c2ccc([N+](=O)[O-])cc2)cs1 | 5.03 µM (active) | 
CC1=C(/C=C/C(C)=C/C=C/C(C)=C/C=O)C(C)(C)CCC1 | 28.1 µM (active) | 
O=C(Oc1cccc2cccnc12)c1ccccc1 |  | 11.9% [at 52.9 µM] (inactive)
CCC(N)(CO)CO |  | 0.827% (inactive)
O=c1[nH]sc2ccccc12 | 39.9 µM (active) | 
COC(=O)c1cc(Cl)ccc1OC |  | 15.3% [at 52.9 µM] (inactive)
O=[N+]([O-])c1ccccc1Nc1ccccc1 |  | -26% (inactive)
CCc1cc(SCc2sc(-c3ccc(C(F)(F)F)cc3)nc2CN2CCN(c3ccc(OC)cc3)CC2)ccc1OCC(=O)O | 11.2 µM (active) | 
NC(=O)N1C(=O)C(C(=O)c2cc(Cl)cs2)c2cc(F)c(Cl)cc21 (configuration not stated) | 5.03 µM (active) | 
CCCN(CCC)c1c([N+](=O)[O-])cc(C(F)(F)F)c(N)c1[N+](=O)[O-] | 12.6 µM (active) | 
N#CC1(c2ccc(F)cc2)CCC(=O)CC1 |  | 7.76% [at 52.9 µM] (inactive)
Nc1ccc(N)c2ccccc12 | 3.55 µM (active) | 
O=C(O)c1cc(O)c2c(c1)C(=O)c1cccc(O)c1C2=O |  | -2.84% (inactive)
CC1(C)CCC(C)(C)c2cc(C(=O)Nc3ccc(C(=O)O)cc3)ccc21 |  | -1.91% (inactive)
Nc1ccc2cc(S(=O)(=O)O)cc(O)c2c1N=Nc1ccccc1C(F)(F)F |  | -16.2% (inactive)
CC(=O)OCC(C)OC(C)=O (configuration not stated) |  | 8.23% (inactive)
CC(C)CCCCCCCCCCCCCCC(=O)O |  | 7.03% (inactive)
Cc1cc2c(cc1C(F)(F)F)N(C(=O)Nc1ccc(Oc3cccnc3C)nc1)CC2 | 20.3 µM (active) | 
Cc1nc(-c2ccc3c(c2)CCN(CCC2CCC(NC(=O)/C=C/c4ccc(F)cc4)CC2)CC3)no1 (configuration not stated) |  | 47.3% [at 52.9 µM] (inactive)
